Screening data (PubChem)
Most compounds without a hit are left out; they make up all but 19% or so of the library.
HT1080-NT tox: kills 2HG-producing HT-1080-NT fibrosarcoma cells; HT-1080-NT fibrosarcoma viability, CellTiter-Glo ATP luminescence, 48 h; Potency, µM (titrated, usually from 46.1 µM), for the others: at the highest dose activity, negative = less viability, actives largely listed as cytotoxic; 360,000 tested, 1.6% active; AID 686970;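 further: NT is the 2HG producing partner of a matched IDH1 knockdown line; potency means the concentration at half of the fitted maximal effect; 0% = DMSO-treated cells and -100% = media-only wells without cells; nearly all actives have a fitted effect of over 55% in size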
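Read-out is CellTiter-Glo luminescence after 10 minutes at room temperature, following 48 hours' compound treatment of HT-1080-NT cells (750 cells/well, RPMI, 5% FBS, 37 degrees C).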
IL1B secr inh: blocks inflammasome-driven IL-1 beta release. AID 743279. THP-1 LPS/ATP IL-1B secretion, AlphaLISA, 16 h; stronger effect = lower value. 360,000 tested, 4.7% active. activity change, % at 57.5 µM; in the data active means activity change below about -50%; inconclusive means mostly about -30% to -49%
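THP-1 cells pretreated 1 hr with compounds (up to 57.5 uM final), then stimulated with LPS (250 ng/mL final) plus ATP (1.25 mM final); secreted IL-1B measured by AlphaLISA after 16 hr, decreased signal indicating inhibition.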
TDP1 cell noCPT: qHTS for Inhibitors of human tyrosyl-DNA phosphodiesterase 1 (TDP1): qHTS in cells in absence of CPT; DT40 Tdp1-/- hTDP1 cells, no CPT, ATP luminescence, 48 h; Potency, µM (doses to about 46.2 µM), for inactives: at the highest dose activity change, negative = growth inhibition, usual class: inhibitors; 420,000 tested, 15% active; further: potency means the concentration at half of the fitted maximal effect; nearly all actives have a fitted effect of over 55% in size
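Growth kinetics read by CellTiter-Glo luminescence after ≥48 hr at 37 °C. Cells: DT40 Tdp1-/- stably carrying human TDP1, 400 per well, compound exposure in the absence of CPT (DMSO vehicle).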
TDP1 cell CPT: growth inhibition of DT40 Tdp1-/-;hTDP1 cells with camptothecin (screen for TDP1 inhibitors). 420,000 tested, 12% active. chicken DT40 Tdp1-/-;hTDP1 cells + 20 nM CPT, ATP luminescence, 48 h. Potency, µM (series often up to 46.2 µM), for inactives: at the top dose activity change, negative = growth inhibition, usual class: inhibitors; further: potency means the concentration at half of the fitted maximal effect; nearly all actives have a fitted effect of over 55% in size
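Chicken DT40 Tdp1-/- cells stably complemented with human TDP1 were seeded at 400 cells/well in medium containing 20 nM camptothecin, exposed to pin-transferred compounds, and grown at 37 °C for at least 48 hr. Viability was read as ATP luminescence.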
HT1080 IDH1KD tx: HT-1080 IDH1 knockdown cell toxicity (counter line); Potency, µM (highest dose often 46.1 µM), for inactives: at the highest dose activity, negative = toxicity, hits mostly cytotoxic; HT-1080 IDH1 knockdown viability, ATP luminescence, 48 h; 360,000 tested, 2% active;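 further: potency means the concentration at half of the fitted maximal effect; 0% = DMSO wells and -100% = cell-free medium wells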
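Assay cells: HT-1080 with IDH1 knockdown, 750 per well, RPMI/5% FBS. Exposure: 48 h at 37 °C following 2 h pre-incubation. Read: CellTiter-Glo luminescence; fitted concentration-response, curve class assigned.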
Active calls of the source: *; ? = inconclusive; . = not tested or not shown; [ ] = dose if it differs, or a comment. Unless noted, the call rests on the fitted dose curve; in most records, active means well fitted curve in the direction sought with a large enough effect; inconclusive means small, poorly fitted or top-dose-only effect, or another doubt; inactive means no such curve, though single readings can be large; an effect the other way counts as inactive or inconclusive. Unless noted, on the % scale 0 is the no-effect control and ±100 the full control effect.

SMILES | HT1080-NT tox | IL1B secr inh | TDP1 cell noCPT | TDP1 cell CPT | HT1080 IDH1KD tx
CCOc1ccccc1CN1CCCC(c2nc(C)ncc2-c2ccc(F)cc2)C1 (configuration not stated) | . | . | 18µM* | ? | .
COc1ccccc1N1CCN(C(=O)Cn2cnc3c2c(=O)n(C)c(=O)n3C)CC1 | 8% | 17 | -25% | ? | 7%
O=C(O)c1cccc(N/N=C/c2cn(-c3ccccc3)nc2-c2cccs2)c1 | -15% | 5 | 4% | -4% | -9%
CCN(CC)c1ccc(/C=N/Nc2ccc(C)cc2)c(O)c1 | -7% | -7 | 12µM* | 12µM* | -6%
Cc1cc(Cl)ccc1C(O)c1ncc(-c2ccccc2C(F)(F)F)[nH]1 (configuration not stated) | ? | 15 | 15µM* | 26µM* | ?
COc1cccc(C(C)(O)c2nc(-c3ccccc3C)cs2)c1 (configuration not stated) | ? | 14 | ? | ? | ?
C(=N\c1ncnc2sccc12)/NOCc1ccccc1 | -15% | ? | 9.2µM* | 23µM* | -11%[9.24 µM]
N#Cc1nc(COc2ccc(F)cc2)oc1NCCCn1ccnc1 | -3% | 6 | ? | -25% | -14%
Cc1ccc(S(=O)(=O)N/N=C\c2ccc([N+](=O)[O-])o2)cc1C | 16% | -23 | ? | 18µM* | 0%
CCc1ccc(-n2c(C)nc3cc(C(=O)NCc4cccnc4)ccc32)cc1 | 2% | ? | ? | ? | -11%
CCOC(=O)c1c(S(=O)(=O)NCC(=O)N2CCN(c3ccc(F)cc3)CC2)c(C)n(C)c1C | 3% | -21 | 16% | -22% | 14%
CCN1C(=O)[C@H]2[C@@H](c3ccc(C(F)(F)F)cc3)N[C@]3(CCCN(Cc4ccc(Cl)cc4)C3=O)[C@H]2C1=O | -10% | -13 | 18µM* | 18µM* | 7%
CC(C)(C)c1ccccc1OCC(=O)NCc1ccccc1 | 2% | 20 | ? | ? | -3%
CCOc1cc(CNc2ccc(O)cc2)cc(Br)c1OCc1ccccc1 | . | . | 16µM* | 23µM* | .
COC(=O)CSc1nc2ccc(NC(=O)c3ccccc3C(=O)N3CCOCC3)cc2s1 | 16% | -65* | -14% | -2% | 16%
N#CC(c1ccccc1)c1ccc2c(C(F)(F)F)cc(C(F)(F)F)nc2n1 (configuration not stated) | -14% | -83* | 18µM* | 13µM* | -4%
COc1ccc(CCC(C)NC(=O)Cc2ccc(OC)c(OC)c2)c(OC)c1 (configuration not stated) | 2% | -1 | 18µM* | ? | 0%
COc1ccc(S(=O)(=O)N2CCN(c3ccc(F)cc3)CC2)cc1OC | 1% | 16 | -17% | -19% | -1%
Cc1cc(Br)ccc1SCC(=O)NCC(c1ccco1)N1CCCCC1 (configuration not stated) | -17% | -24 | ? | 18µM* | -18%
CC(=O)C1C(c2ccc(F)cc2)C2C(C)=NN=C2CC1(C)O (configuration not stated) | -16% | 17 | 3% | 0% | 7%
CC(=O)c1c(C)n(-c2ccc(Cl)cc2)c2ccc(O)cc12 | -2% | 2 | -20% | ? | 12%
Cc1nn2c(=O)cc(CSCC(=O)Nc3ccccc3Cl)nc2s1 | -1% | -5 | 34% | -8% | -4%
CCN(CC)C(=O)CSc1ncnc2sccc12 | 18% | 14 | 2% | -1% | 12%
CC(C(=O)NC1CCCc2ccccc21)N1CCN(Cc2ccc3c(c2)OCO3)CC1 (configuration not stated) | -2% | 3 | ? | ? | 3%
CN(CC(=O)Nc1ccccc1Cl)C(=O)COC(=O)C1CCN(c2ccc(C(F)(F)F)cn2)CC1 | 15% | 3 | ? | -21% | 10%
CC1Cc2ccccc2N1S(=O)(=O)c1cccc(C(=O)NCCCn2ccnc2)c1 (configuration not stated) | 4% | -4 | ? | ? | -14%
COc1ccc(NC(=O)C2Cc3c(-c4cccc(C(N)=O)c4)ccnc3O2)cn1 (configuration not stated) | ? | 3 | 12µM* | 10µM* | 21µM*
O=C1CSC(c2ccccn2)N1c1ccc(C(F)(F)F)cc1 (configuration not stated) | 5% | 60 | ? | -19% | 0%
CC1CCC(C(C)C)C(OC(=O)Cn2c(-c3ccccc3)[n+](C)c3ccccc32)C1 (configuration not stated) | ? | -103* | 0.46µM* | 0.52µM* | 9.2µM*
